Laboratory results reported in PMC4336329 (PLoS ONE, 2015).
The whole screen tested about 310,000 compounds, of which about 14,000 (4.5%) showed an effect of 50% or more. The effect is printed as a negative number. For the sample, strong results were picked, then their nearest neighbours and some compounds at random.

target: human ether-à-go-go-related gene (hERG) potassium channel (human, UniProt Q12809); assay: primary screen, population patch clamp on CHO cells stably expressing hERG; higher = less effect of the substance
Sequence (Q12809 whole entry, looked up): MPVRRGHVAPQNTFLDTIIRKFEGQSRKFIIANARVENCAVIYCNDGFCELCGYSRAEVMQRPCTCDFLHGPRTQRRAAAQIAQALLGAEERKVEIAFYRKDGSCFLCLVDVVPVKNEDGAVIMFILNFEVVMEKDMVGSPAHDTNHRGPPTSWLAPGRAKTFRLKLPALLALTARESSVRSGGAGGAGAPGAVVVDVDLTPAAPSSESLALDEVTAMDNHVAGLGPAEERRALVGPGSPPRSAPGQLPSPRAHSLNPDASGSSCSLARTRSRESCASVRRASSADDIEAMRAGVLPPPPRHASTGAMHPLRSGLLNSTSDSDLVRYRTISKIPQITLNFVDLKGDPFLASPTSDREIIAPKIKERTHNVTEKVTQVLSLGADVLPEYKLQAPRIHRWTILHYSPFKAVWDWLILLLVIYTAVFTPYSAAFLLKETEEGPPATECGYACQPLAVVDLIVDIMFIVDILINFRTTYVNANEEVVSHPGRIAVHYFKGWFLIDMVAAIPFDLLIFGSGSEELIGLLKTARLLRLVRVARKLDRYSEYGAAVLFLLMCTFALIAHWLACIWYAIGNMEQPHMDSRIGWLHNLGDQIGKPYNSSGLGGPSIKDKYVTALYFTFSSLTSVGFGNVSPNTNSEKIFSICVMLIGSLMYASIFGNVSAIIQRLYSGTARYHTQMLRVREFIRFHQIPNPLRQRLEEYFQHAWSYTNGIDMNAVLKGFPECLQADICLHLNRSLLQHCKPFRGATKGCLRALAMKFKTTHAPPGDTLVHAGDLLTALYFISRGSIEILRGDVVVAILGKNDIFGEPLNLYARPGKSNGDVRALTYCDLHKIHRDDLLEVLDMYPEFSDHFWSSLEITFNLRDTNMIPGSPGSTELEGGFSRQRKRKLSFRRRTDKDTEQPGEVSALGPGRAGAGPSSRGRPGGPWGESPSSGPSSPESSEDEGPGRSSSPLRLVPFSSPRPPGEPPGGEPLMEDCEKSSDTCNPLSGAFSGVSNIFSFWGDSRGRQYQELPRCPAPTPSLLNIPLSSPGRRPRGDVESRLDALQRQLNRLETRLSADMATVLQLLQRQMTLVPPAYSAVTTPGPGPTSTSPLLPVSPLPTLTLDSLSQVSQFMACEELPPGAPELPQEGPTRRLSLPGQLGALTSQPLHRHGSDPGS
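Also: peak tail current of the secondary pulse compared with the same well before compound.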

Structure (SMILES) | hERG current change (%, negative = inhibition) at 10uM [%]
CCOC(=O)c1c(S(=O)(=O)NCC(=O)Nc2ccc(F)cc2)c(C)n(C)c1C | 14.5
COCCNC(=O)c1cc2sc3ccccc3c2s1 | -8.28
C[C@H]1CN=C2N(CCNC(=O)CCC3CCCCC3)[C@H](Cc3ccc(O)cc3)CN21 | 9.65
COC(=O)c1sc2nc(SCC(=O)N(C)c3ccccc3)n(N)c(=O)c2c1C | 27.4
COc1ccc(C(=O)Nc2ccc(-c3nnn(CC(=O)N4CCN(C(=O)c5ccco5)CC4)n3)cc2)cc1 | 7.09
O=C(CC1SC(=Nc2ccc(OC(F)F)cc2)N(CCN2CCOCC2)C1=O)Nc1ccc(F)cc1F (stereo not shown) | -82.9
O=C(O)/C=C/c1cn(-c2ccccc2)nc1-c1ccccc1 | 3.71
CN(C1CCCC1)C1CCN(C(=O)CNC(=O)/C=C/c2ccccc2)CC1 | -53.8
CC1(c2ccccc2)NC(=O)N(Cc2ccc([N+](=O)[O-])cc2)C1=O (stereo not shown) | -31
Cc1nc2cc(C(=O)NCCN3CCOCC3)ccc2n1-c1ccc(F)cc1F | -3.86
CN1CCN(C(=O)c2ccc3nc(-c4ccccc4)c(-c4ccccc4)nc3c2)CC1 | 6.03
C/C=C(\C)c1nnc(NC(=O)OCC)s1 | 8.46
C#CCN(Cc1ccco1)C(=O)c1ccc(OC2CCN(Cc3ccccn3)CC2)cc1 | -66.9
O=C(CN1CCN(C(=O)C2CCCO2)CC1)Nc1ccc(Cl)cc1 (stereo not shown) | -40.9
O=C(Nc1ccc(Cl)cc1)N1CCCN(c2ccc(C(F)(F)F)cc2[N+](=O)[O-])CC1 | 4.29
CN1CCN(Cc2cccc(Oc3ccccc3)c2)CC1 | -28.2
COc1ccc(OC)c(N2C(=O)NC(=O)C3(Cc4cc(C)ccc4N(C)C3)C2=O)c1 (stereo not shown) | -5.52
COc1cc(C)ccc1OCCCCNCc1ccccc1.O=C(O)C(=O)O | -0.752
COc1ccc2cc(C3CC(c4ccco4)=NN3S(=O)(=O)c3ccccc3)c(Cl)nc2c1 (stereo not shown) | 4.38
COc1cc2nc(CN(CCC(C)C)Cc3nc4cc(OC)c(OC)cc4c(=O)[nH]3)[nH]c(=O)c2cc1OC | -2.68
Cc1cc(N)n2ncc(-c3cccc(Br)c3)c2n1 | -2.75
COc1ccc(NS(=O)(=O)c2ccc(NC(=S)NC(=O)/C=C/c3ccccc3)cc2)nn1 | -3.33

Structure (SMILES) | hERG current change (%, negative = inhibition) at 10uM [%]
CC(O)CNc1nc2c(c(=O)n(C)c(=O)n2C)n1C/C=C/c1ccccc1 (stereo not shown) | -13.7
O=C(Nc1cccc(C(=O)N2CCN(c3cccc(Cl)c3)CC2)c1)c1ccccc1 | 4.69
Nc1ccc2nc(-c3ccccc3)sc2c1 | 23.4
Cc1ccc(C(=O)N2CCC(C(=O)c3ccc(Cl)cc3)CC2)cc1 | -68.4
CC(NC(=O)c1ccccc1OC(F)F)c1ccc(-n2ccnc2)cc1 (stereo not shown) | -55
COc1ccc(CCNC(=S)NC2CCN(Cc3ccccc3)CC2)cc1 | -36.9
Cc1ccsc1C(=O)N1CCN(c2ncc(C(F)(F)F)cc2Cl)CC1 | -21
COc1cccc(CC2(CO)CCCN(S(=O)(=O)N(C)C)C2)c1 (stereo not shown) | 42.4
COc1ccc(NC(=O)CSc2ccc3nnc(-c4cccnc4)n3n2)c(OC)c1 | -32.4
COc1ccc(C2=NOC(Cn3nc(C(=O)NCc4ccc(C)cc4)cc3-c3ccccc3)C2)cc1 (stereo not shown) | 2.68
Cc1ccc2nc3c(cc(C(=O)NCc4ccco4)c(=N)n3Cc3ccco3)c(=O)n2c1 | -77
Cc1cccc(C)c1OCC(=O)N/N=C/c1cc2c(cc1[N+](=O)[O-])OCO2 | -4.6
Cc1ccccc1OCC(=O)Nc1ccc(N2CCN(C)CC2)c(Cl)c1 | -68.8
Clc1ccc2c(c1)C1=C(C(c3ccncc3)O2)C(c2ccc(Br)cc2)n2ncnc2N1 (stereo not shown) | 4.44
Cc1ccc(S(=O)(=O)N(C)CC(=O)O/N=C(\N)c2cccc([N+](=O)[O-])c2)cc1 | -66.8
COCC(=O)N1CCC(Oc2ccc(C(=O)NC(C)c3csc(C)n3)cc2)CC1 (stereo not shown) | 10.4
S=C(NCc1ccccc1)N1CCN(C(=S)NCc2ccccc2)CC1 | 12.9
CC(=O)c1ccc(S(=O)(=O)NCCc2cn3ccc(C)cc3n2)cc1 | -29.9
COC(=O)C1=C(c2ccc(F)cc2OCc2ccccc2)C[C@@H]2CC[C@H]1N2C(=O)NCc1ccc(F)cc1 | -5.76
CCOC(=O)N1CCC(NC(=O)c2ccc3c(Cl)c4c(nc3c2)CCCC4)CC1 | -36.6
COc1cc(/C=N/NC(=O)CNC(=O)c2ccco2)ccc1O | 7.95
CNC(=O)C1CCN(S(=O)(=O)c2c(C)noc2/C=C/c2cccc(C)c2)CC1 | 10.2

Structure (SMILES) | hERG current change (%, negative = inhibition) at 10uM [%]
O=C(CCN1C(=O)C2C3C=CC(C3)C2C1=O)N1CCN(c2ccccc2F)CC1 (stereo not shown) | -4.87
COc1ccc(-c2nc(CN3CCCC(C(=O)NC4CCCC4)C3)c(C)o2)cc1 (stereo not shown) | -64.4
COc1ccccc1NC(=S)N1CCN(Cc2ccc3c(c2)OCO3)CC1 | -1.31
Cc1ccc(NC(=O)/C=C\C(=O)NCC(=O)O)cc1 | 0.434
N#Cc1ccc(C23CC4(C2)[C@H](CN(Cc2ccc(-c5ccccc5)cc2)[C@@H]4c2ccccc2)C3c2ccc(C(F)(F)F)cc2)cc1 (stereo partly shown) | 6.84
CCCN(CCO)C1CCN(CCc2ccccc2)CC1 | 7.14
O=C(N/N=C/c1cccnc1)c1cc(-c2cccs2)nc2ccccc12 | -20
CCOC(=O)C1(CCCc2ccccc2)CCN(C(=O)Cc2nonc2C)CC1 | -51.3
CCCn1c(NCc2ccc3c(c2)OCO3)nc2ccccc21 | 12.6
Cc1cc(C(=O)Nc2cc(C(F)(F)F)ccc2N2CCOCC2)no1 | 5.97
Cc1ccc2[nH]c(=O)c(CN(CCCN3CCOCC3)Cc3nnnn3C3CCCC3)cc2c1 | -54.5
O=C(O)c1cc(-c2ccc(Cl)cc2)n(-c2cccc(Cl)c2)n1 | 23.4
O=C(N/N=C/c1cccc2ccccc12)c1ccccc1Cl | 8.63
Cc1cc(NC(=O)c2cnn3cccnc23)n(-c2ccccc2)n1 | -61.8
COc1ccc(NC(=O)c2ccc(-n3cncn3)c([N+](=O)[O-])c2)cc1OC | -2.52
COc1ccc(S(N)(=O)=O)cc1C(=O)NCC(C)(C)N1CCOCC1 | 8.36
Cc1ccccc1CSc1ccc2nnc(-c3ccccn3)n2n1 | -81.6
COc1cc(/C=C/C(=O)Nc2ccccc2C(F)(F)F)cc(OC)c1OC | -5.76
O=C(NCc1ccc2c(c1)OCO2)C1CCC(=O)N1C1CCCCC1 (stereo not shown) | -9.26
CC(O)CNC(=O)C1CCN(Cc2ccc(OCc3ccccc3)cc2)CC1.O=C(O)C(=O)O (stereo not shown) | -33.2
Cc1ccc(C)c(S(=O)(=O)N/N=C/c2ccc(N(C)C)cc2)c1 | 16.1
O=c1cc(NC2CCCCCC2)[nH]c(=O)[nH]1 | 4.69

Structure (SMILES) | hERG current change (%, negative = inhibition) at 10uM [%]
COCCn1c(C)cc(C(=O)CN2C(=O)NC3(CCCCCC3)C2=O)c1C | -27.8
CCOC(=O)C1=C(N)OC2=C(C(=O)CCC2)C1c1ccc(C)s1 (stereo not shown) | -54.3
Cn1c(SCC(=O)Nc2ccccc2F)nc2c(c1=O)SCC2 | -9.41
COc1ccc(C2CC(c3cccs3)=NN2C(=O)CSc2nc(=O)n3ccc(C)cc3n2)cc1 (stereo not shown) | -65.4
CCc1ccc(OCC(=O)NNC(=O)c2cc(S(=O)(=O)N(C)C)ccc2N2CCCC2)cc1 | -23.4
Cc1cc(C)n2cc(CSc3ccc(Cl)cc3)nc2n1 | -64.9
O=c1c2ccccc2nc(-c2ccc(-c3ccccc3)cc2)n1-c1ccncc1 | -42.9
Cc1ccc(S(=O)(=O)N(C)C)cc1NC(=O)c1ccc(OC(F)(F)F)cc1 | -51.3
CCn1cc(S(=O)(=O)CC(=O)Nc2ccc3c(c2)OCCO3)c2ccccc21 | -13.1
CC(=O)Nc1ccc(N2CCc3c(C)c(C#N)c4nc5ccccc5n4c32)cc1 | 8.55
COc1ccc(NC(=O)COC(=O)Cc2c(F)cccc2Cl)cc1 | -0.319
BrC(=C\c1ccccc1)/C=N/Nc1ccc2nncn2n1 | -21.6
COCCn1c(=N)c(C(=O)NCc2ccco2)cc2c(=O)n3cc(C)ccc3nc21 | -82.1
Cc1cccc(-c2nsc(SCC(=O)Nc3cc(C)on3)n2)c1 | 16.1
O=C1/C(=C/c2ccccc2Cl)N2CCC1CC2 | -14.1
COc1ccc(NC(=O)C2CCCN(c3c4c(nc5ncnn35)CCC4)C2)cc1OC (stereo not shown) | -11.7
O=C(COc1ccccc1)OCc1cc(-c2ccco2)on1 | 5.99
S=C(Nc1ccc(Cl)cc1)NC1CCN(Cc2ccccc2)CC1 | -39.9
COCCNC(=S)Nc1ccc2nc(N3CCN(C)CC3)cc(C)c2c1 | 8.03
C=Cc1ccc2c(c1)OCCOCCOCCOCCOCCO2 | -71.2
Cn1c(O)c(/C=C2\N=c3ccccc3=C2CCNC(=S)NC2CC2)c(=O)n(C)c1=O | -44.6
O=c1ccc(/C=C/c2ccccc2)nn1Cc1ccc(Cl)cc1Cl | 8.47
